# Source: PubChem BioAssay
# LYPLA2 inh – blocks human lysophospholipase 2, a PME1 counter-screen; inhibition, % at 5.9 µM; recombinant LYPLA2, FP-Rh probe fluorescence polarization; 320,000 compounds, 0.38% hits; O95372;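 active = inhibition above the screen-wide mean plus 3 SD, limit set per campaign, cut at about 26% in these data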;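 also: 0% = LYPLA2 with DMSO and 100% = wells lacking LYPLA2 enzyme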
# ZTA DNA inh – ZTA (EBV) inhibition in EBNA-1 counter-screen. 320,000 compounds, 0.15% hits. ZTA-DNA binding, fluorescence polarization. P03206. inhibition, % at 11 µM; in the data active = inhibition above about 33%
# LYPLA1 counter – counter-screen for PME1 inhibitors: inhibitors of human LYPLA1. O75608. recombinant LYPLA1, FP-Rh probe fluorescence polarization. inhibition, % at 5.9 µM. AID 2174. 320,000 compounds, 0.16% hits;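 active = inhibition above the mean of all tested compounds plus 3 SD, set per campaign, cut at about 14% in these data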;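 also: inhibitors block serine hydrolase probe labeling of LYPLA1 so polarization falls; 0% = enzyme with DMSO and 100% = wells lacking LYPLA1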
# PREPL inhibitor – inhibits the human prolyl oligopeptidase-like enzyme. recombinant PREPL, fluorescence polarization activity-based probe. inhibition, % at 5.96 µM. 320,000 compounds, 0.68% hits. AID 2751; in the data active = inhibition above about 43%;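 also: 0% = enzyme with DMSO and 100% = wells lacking enzyme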
# Target sequence (Q4J6C6 whole entry, looked up): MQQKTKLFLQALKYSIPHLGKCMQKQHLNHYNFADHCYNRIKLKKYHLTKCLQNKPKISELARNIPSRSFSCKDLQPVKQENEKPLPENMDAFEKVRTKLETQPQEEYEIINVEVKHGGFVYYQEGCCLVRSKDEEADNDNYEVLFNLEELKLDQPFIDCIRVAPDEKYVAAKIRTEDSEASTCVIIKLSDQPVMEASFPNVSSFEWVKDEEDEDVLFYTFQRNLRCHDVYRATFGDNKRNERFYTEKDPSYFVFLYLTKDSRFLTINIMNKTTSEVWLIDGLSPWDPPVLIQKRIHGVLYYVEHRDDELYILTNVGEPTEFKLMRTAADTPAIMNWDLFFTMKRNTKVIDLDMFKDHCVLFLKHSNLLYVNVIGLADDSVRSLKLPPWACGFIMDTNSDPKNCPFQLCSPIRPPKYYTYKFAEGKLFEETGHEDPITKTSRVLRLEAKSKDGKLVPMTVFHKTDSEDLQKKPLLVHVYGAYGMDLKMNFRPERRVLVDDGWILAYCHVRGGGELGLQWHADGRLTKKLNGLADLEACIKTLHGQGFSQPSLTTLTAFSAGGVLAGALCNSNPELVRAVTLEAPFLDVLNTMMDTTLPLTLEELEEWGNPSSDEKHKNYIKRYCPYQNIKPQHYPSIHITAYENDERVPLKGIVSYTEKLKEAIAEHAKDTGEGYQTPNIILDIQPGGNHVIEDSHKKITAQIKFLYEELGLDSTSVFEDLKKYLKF
# EBNA-1 inhibitor – blocks EBNA-1 binding to DNA | EBNA-1 DNA binding, fluorescence polarization | inhibition, % at 14.8 µM | 300,000 compounds, 0.34% hits | AID 1950; in the data active = inhibition above about 28%
# LYPLA2 confirm – counter-screen for PME1 inhibitors: confirmation of human LYPLA2 inhibitors. shares compounds with LYPLA2 inh. recombinant LYPLA2, FP-Rh probe fluorescence polarization. inhibition, % at 5.9 µM. 1,100 compounds, 72% hits. AID 2232;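 active = mean inhibition across replicates above the hit cutoff set in the primary screen, cut at about 26% in these data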;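 also: blocked labeling of the enzyme by serine hydrolase FP-Rh probe lowers polarization; 0% = enzyme with DMSO and 100% = wells lacking LYPLA2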
# LYPLA2 ABPP – LYPLA2 (human) inhibition, late stage results; 150 compounds, 30% hits; rhLYPLA2 in mouse brain proteome, gel ABPP FP-Rh; shares compounds with LYPLA2 inh; inhibition, % at 20 µM;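 active = inhibition of LYPLA2 enzyme probe labeling above about 50%, limit read from the data; inactive = inhibition below that limit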;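 also: loss of FP-Rh probe labeling of the LYPLA2 gel band measured as band density; 0% = DMSO only control band and 100% = blank gel background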
# Numbers without * were called inactive; . = no result given. Compounds with a hit are over-represented: about 1.3% of the library has one in this group of screens.
SMILES,LYPLA2 inh,ZTA DNA inh,LYPLA1 counter,PREPL inhibitor,EBNA-1 inhibitor,LYPLA2 confirm,others
COc1ccc(C(=O)N2CCN(c3cccc(Cl)c3)CC2)cc1,8,-6,3,12,-9,.,
C#CCOCCOCCOCCNc1nc(N2CCN(C(=O)[C@H](Cc3ccc(O)cc3)n3cc([C@@H](N)CC(C)C)nn3)CC2)nc(N2CCN(C(=O)[C@H](Cc3ccc(O)cc3)n3cc([C@@H](N)CC(C)C)nn3)CC2)n1,6,-12,1,21,-14,.,
O=C(C[C@@H]1C/C=C\C[C@H](Cc2ccc(F)cc2)C(=O)OC[C@@H](Cc2c[nH]c3ccccc23)NC1=O)NCCO,.,.,.,32,.,.,
NC(=O)c1cc([N+](=O)[O-])ccc1NCc1cccc([N+](=O)[O-])c1,29*,12,4,12,4,29*,
Cc1cc(NC(=O)c2ccc(F)cc2)n(C)n1,-2,15,-1,1,3,.,
COc1cccc(C2=CC(c3ccccc3)n3ncnc3N2)c1 (stereo not drawn),-14,-3,-3,-5,-9,.,
CS(=O)(=O)c1ccc(Cl)c(NC(=O)COc2ccc3c(c2)CCC3)c1,4,2,1,1,0,.,
CCOc1ccc(N2C(=O)CC(N3CCN(c4ccc(C(=O)c5ccncc5)cc4)CC3)C2=O)cc1 (stereo not drawn),29*,9,5,3,-7,20,
CCOC(=O)N=S(=O)(Oc1ccc([N+](=O)[O-])cc1)c1ccc(Cl)cc1 (stereo not drawn),-2,0,1,10,-1,.,
COc1cc(OC)c(NC(=O)c2cncn2-c2ccc(F)cc2)cc1Cl,10,8,4,13,15,.,
CCOc1cccc(NC(=O)C2CCCN(S(=O)(=O)c3ccc(-n4cnnn4)cc3)C2)c1 (stereo not drawn),0,-14,2,-5,2,.,
CC1CCCC(C)N1C(=O)COC(=O)Cc1ccc(F)cc1 (stereo not drawn),-3,-12,4,8,-7,.,
C=CCOC(=O)C1=C(C)NC(=S)NC1/C=C/c1ccccc1 (stereo not drawn),-2,-12,-1,-13,-4,.,
COc1ccc(-n2c(C)cc(C(=O)Cn3c(NCCO)nc4ccccc43)c2C)cc1,56*,4,2,6,-10,62*,LYPLA2 ABPP=29
COc1ccc(S(=O)(=O)CCC(=O)N2CCN(c3ccc([N+](=O)[O-])cc3)CC2)cc1,55*,14,9,-8,6,58*,LYPLA2 ABPP=25
O=C(CCCOc1ccccc1)Nc1ccc2c(c1)OCCO2,-4,-13,0,-1,-6,.,
CCOC(=O)C1CCCN(C(=O)c2ccc(C(=O)c3ccccc3)cc2)C1 (stereo not drawn),2,15,1,9,.,.,
CC(C)(C)n1cnc2cc(NCc3ccccc3O)ccc21,5,1,3,19,1,.,
N#CCC(=O)Nc1ccc(C(=O)OCC(=O)NCCCc2ccccc2)cc1,-19,-1,-18,-20,10,.,
CCOC(=O)N1CCN(/C=C(\C#N)c2nc3ccccc3s2)CC1,-6,10,-4,7,1,.,
CCOc1ccc(-n2c(=S)sc3c(=O)n(-c4ccccc4)c(SC)nc32)cc1,56*,-4,-4,-3,-12,-2,
CN1CCN(c2nc(-c3cccnc3)nc3ccccc23)CC1,-3,-2,0,3,7,.,
COc1cccc(-c2cc(C(=O)Nc3c(C)nn(Cc4ccccc4C)c3C)no2)c1,45*,4,6,1,3,48*,
CCCCCCCCCCCCN1[C@@H](CC(=O)O)c2cc(F)ccc2S1(=O)=O,58*,10,10,-3,5,58*,LYPLA2 ABPP=35
COc1ccccc1C(=O)NCCC(=O)N1CCN(c2cccc(C(F)(F)F)c2)CC1,11,-22,3,20,7,.,
SMILES,LYPLA2 inh,ZTA DNA inh,LYPLA1 counter,PREPL inhibitor,EBNA-1 inhibitor,LYPLA2 confirm,others
COc1cccc(-c2ccc(NC(=O)C3CCCN(Cc4cnc(N(C)C)s4)C3)cc2)c1 (stereo not drawn),28*,4,-2,10,8,-1,
Cc1ccccc1Sc1ccc([N+](=O)[O-])cn1,34*,8,4,1,10,31*,
C=CCn1c(CNC(=O)c2cccs2)nnc1SCc1ccc(Cl)cc1Cl,3,0,5,12,10,.,
NC(=O)C1CCN(C(=O)C2(NC(=O)Nc3cccc(F)c3)CCCCC2)CC1,-2,12,-1,-7,-8,.,
CCC(=O)NC(=S)Nc1ccc(NC(=O)c2ccc([N+](=O)[O-])cc2Cl)cc1,10,7,-1,1,10,.,
Cc1cc(C)c(S(=O)(=O)Nc2cc(SCC(=O)O)c(O)c3ccccc23)cc1C,30*,0,1,13,0,2,
COc1cc(/C=C2\SC(=O)N(CC(=O)Nc3cccc(C)c3)C2=O)ccc1OC(C)C(=O)O (stereo not drawn),74*,18,-3,-4,-4,74*,LYPLA2 ABPP=80*
COc1ccc(N2CCN(C(=O)CCN3C(=O)c4ccccc4S3(=O)=O)CC2)cc1,34*,15,-1,18,2,34*,
Cc1ccc(N/C=C(\C#N)c2ccc(OCCCF)cc2)cc1,65*,0,-2,6,10,75*,LYPLA2 ABPP=52*
COc1cc(C2NC(=O)NC(c3ccccc3)=C2C(C)=O)cc([N+](=O)[O-])c1O (stereo not drawn),9,-10,3,18,2,.,
O=C(Nc1ccc(Cl)cc1)c1nc[nH]c1C(=O)NCCCNC(=O)c1[nH]cnc1C(=O)Nc1ccc(Cl)cc1,.,.,.,8,.,.,
O=C1C=C(O)c2cccc(O)c2C1=O,9,5,0,5,-7,.,
CC(=O)c1ccc(N2CCN(C(=O)c3cc4c(s3)CCCC4)CC2)cc1,44*,-9,3,42,3,54*,LYPLA2 ABPP=28
N#CCC(=O)Nc1ccc(C(=O)OCc2ccccc2Oc2ccccc2)cc1,26*,11,7,-16,7,-83,
Cc1cc(NC(=O)CSc2nnc(NC(=O)C3CC(=O)N(c4ccccc4C)C3)s2)no1 (stereo not drawn),-11,13,-11,-2,2,.,
Cc1nn(Cc2ccccc2)c(Cl)c1C(=O)NCc1ccco1,-1,-17,6,-1,-7,.,
CC(CCc1ccccc1)NC(=O)c1ccc(F)cc1 (stereo not drawn),-1,0,1,-8,1,.,
Cc1ccc(NC(=S)N/N=C2\CC(C)(C)Oc3ccc(O)cc32)cc1,-2,-11,0,-5,-1,.,
